Compounds with a hit are over-represented: about 3.5% of the library has one in this group of screens.
Anthrax LF prot: blocks Bacillus anthracis lethal factor protease; P15917; multiplex microsphere protease cleavage assay, LF; inhibition, % at 10 µM; 360,000 tested, 0.12% active; AID 588501
Autofluor counter: counter-screen for toxin protease inhibitors: compound fluorescence; compound autofluorescence counterscreen, microsphere flow cytometry; hits give high values; fluorescence intensity (concentration not given with the values); 360,000 tested, 3.1% active; AID 624483; in the data active = fluorescence intensity above about 16000; inconclusive = no clear call, values can overlap the other calls
BoNT A protease: BoNT A light chain protease inhibition. multiplex microsphere protease substrate cleavage, flow cytometry. inhibition, % at 10 µM. 360,000 tested, 0.17% active. AID 588499
BoNT-F LC inh: blocks Botulinum neurotoxin F light chain protease; inhibition, % at 10 µM; Multiplex microsphere protease cleavage assay, flow cytometry; 360,000 tested, 0.22% active; in the data active = inhibition above about 35%, passing the limit was not always enough; inconclusive = no clear call, values can overlap the other calls
3CLpro inhibitor: SARS-CoV 3CLpro protease inhibition; AID 1706; P0C6X7; recombinant SARS-CoV 3CLpro, quenched FRET peptide cleavage; inhibition, % at 6 µM; 290,000 tested, 0.14% active; in the data active = inhibition above about 12%
Hits are given with their value. Cut-off read from the data, not from the text of the source, unless noted: active = inhibition above about 30%; inconclusive = no clear call, values can overlap the other calls; inactive = below that.

What do the screens show for `Cc1cc(Cl)c(S(=O)(=O)N2CCCC2)cc1OCC(=O)NC1CCCCC1`?
Anthrax LF prot: inactive; Autofluor counter: 20066; BoNT A protease: inconclusive; BoNT-F LC inh: inactive; 3CLpro inhibitor: inactive

Results for COc1cccc(-n2c(C)c3c(OC)cccc(=O)c3c2C)c1 ?
Anthrax LF prot: inactive; Autofluor counter: inactive; BoNT A protease: inactive; BoNT-F LC inh: inactive; 3CLpro inhibitor: inactive

How did COc1ccc(C(=O)COC(=O)CCN=C2NS(=O)(=O)c3ccccc32)cc1OC do in these assays?
Anthrax LF prot: inactive; Autofluor counter: 20801; BoNT A protease: inactive; BoNT-F LC inh: inactive; 3CLpro inhibitor: inactive

What do the screens show for `COc1ccc(C(=O)c2ccccc2C(=O)c2ccccc2)cc1`?
Anthrax LF prot: inactive; Autofluor counter: inactive; BoNT A protease: inactive; BoNT-F LC inh: inactive

What do the screens show for `COc1ccc(N(C(=O)CCl)C(C(=O)NC2CCCCC2)c2cccnc2)cc1` (centres undefined)?
Anthrax LF prot: inactive; Autofluor counter: inactive; BoNT A protease: inactive; BoNT-F LC inh: inactive; 3CLpro inhibitor: 21

What do the screens show for `CCCn1c(SCC(=O)Nc2ccc(NC(C)=O)cc2)nc2c1c(=O)n(C)c(=O)n2C`?
Anthrax LF prot: inactive; Autofluor counter: inactive; BoNT A protease: inactive; BoNT-F LC inh: inactive; 3CLpro inhibitor: inactive

Results for CCN1C(=O)[C@@H]2[C@@H](c3ccc(SC4CCCCC4)cc3)N3CCCC[C@@]3(C(=O)OC)[C@@H]2C1=O ?
Anthrax LF prot: inactive; Autofluor counter: 16473; BoNT A protease: inactive; BoNT-F LC inh: inactive

Results for Cn1c(-c2ccc3c(c2)OCO3)cnc1NC(=O)CCC(=O)NCCc1ccccc1 ?
Anthrax LF prot: inactive; Autofluor counter: 22472; BoNT A protease: inactive; BoNT-F LC inh: inactive; 3CLpro inhibitor: inactive

What do the screens show for `O=C(c1cnn2c(C(F)(F)F)cc(-c3ccc4c(c3)OCO4)nc12)N1CCCC1`?
Anthrax LF prot: inactive; Autofluor counter: 21315; BoNT A protease: inconclusive; BoNT-F LC inh: inactive; 3CLpro inhibitor: inactive

What do the screens show for `O=C(Cn1nc(C(F)(F)F)c2c1CCC2)Nc1ccccc1C(F)(F)F`?
Anthrax LF prot: inactive; Autofluor counter: inactive; BoNT A protease: inactive; BoNT-F LC inh: inactive; 3CLpro inhibitor: inactive

Results for CN1CCN(C2CCCCCC2)CC1 ?
Anthrax LF prot: inactive; Autofluor counter: 23426; BoNT A protease: inactive; BoNT-F LC inh: inactive; 3CLpro inhibitor: inactive

Results for O=C(/C=C/N1CCOCC1)c1ccc(-c2ccccc2)cc1 ?
Anthrax LF prot: inactive; Autofluor counter: inactive; BoNT A protease: inactive; BoNT-F LC inh: inactive; 3CLpro inhibitor: inactive

Results for Cc1cc(C(=O)O)cc(S(=O)(=O)N2CCOCC2)c1C ?
Anthrax LF prot: inactive; Autofluor counter: inactive; BoNT A protease: inactive; BoNT-F LC inh: inactive; 3CLpro inhibitor: inactive

What do the screens show for `NC(Cc1ccc(Cl)cc1)c1csc(Nc2ncccn2)n1` (centres undefined)?
Anthrax LF prot: inactive; Autofluor counter: inactive; BoNT A protease: inactive; BoNT-F LC inh: inactive

What do the screens show for `COc1ccc2[nH]c(=O)c(CN(CCN3CCCC3)C(=O)Nc3ccccc3Cl)cc2c1`?
Anthrax LF prot: inactive; Autofluor counter: inactive; BoNT A protease: inactive; BoNT-F LC inh: inactive

What do the screens show for `O=C(c1cc(-c2ccco2)on1)N1CCN(C(c2ccccc2)c2ccccc2)CC1`?
Anthrax LF prot: inactive; Autofluor counter: 21890; BoNT A protease: inactive; BoNT-F LC inh: inactive; 3CLpro inhibitor: inactive

What do the screens show for `O=C(O)c1ccc(NS(=O)(=O)/C=C/c2ccccc2)cc1`?
Anthrax LF prot: inactive; Autofluor counter: inactive; BoNT A protease: inactive; BoNT-F LC inh: inactive; 3CLpro inhibitor: inactive

How did CC1(C)CC(NC(=O)C23CCC(C)(/C(=N/O)C2)C3(C)C)CC(C)(C)N1 (centres undefined) do in these assays?
Anthrax LF prot: inactive; Autofluor counter: 22387; BoNT A protease: inconclusive; BoNT-F LC inh: inactive; 3CLpro inhibitor: inactive

What do the screens show for `CCC(=O)Nc1ccc(N2CCN(Cc3ccccc3F)CC2)cc1`?
Anthrax LF prot: inactive; Autofluor counter: inconclusive; BoNT A protease: inactive; BoNT-F LC inh: inactive; 3CLpro inhibitor: inactive

Results for COc1ccc(-n2c(-c3ccccc3)cc3c2CCCC3=O)cc1 ?
Anthrax LF prot: inactive; Autofluor counter: 22566; BoNT A protease: inconclusive; BoNT-F LC inh: inactive; 3CLpro inhibitor: inactive

Results for COCCCNCCCCOc1c(Cl)cc(C)cc1Br ?
Anthrax LF prot: inactive; Autofluor counter: 22891; BoNT A protease: inconclusive; BoNT-F LC inh: inactive; 3CLpro inhibitor: inactive

Results for O=C(Cc1ccc(-n2c(=S)[nH]c3ccccc3c2=O)cc1)N1CCC(N2CCCCC2)CC1 ?
Anthrax LF prot: inactive; Autofluor counter: 23979; BoNT A protease: inactive; BoNT-F LC inh: inactive; 3CLpro inhibitor: inactive

Source: PubChem BioAssay (several laboratories)
